Screening results (PubChem)
An excerpt weighted towards active compounds, which were near 19% of everything screened.
TDP1 cell noCPT: qHTS for Inhibitors of human tyrosyl-DNA phosphodiesterase 1 (TDP1): qHTS in cells in absence of CPT. DT40 Tdp1-/- hTDP1 cells, no CPT, ATP luminescence, 48 h. Potency, µM (top dose mostly 46.2 µM), inactives show at the top dose activity change, negative = growth inhibition, actives largely listed as inhibitors. actives 15% (n = 420,000). AID 686978, 2013; also: nearly all actives have a fitted effect of over 55% in size
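Cells were dispensed at 400 per well, compounds added by pin tool, plates incubated ≥48 hr at 37 °C, then CellTiter-Glo added for 30 min at room temperature before luminescence reading. Line: DT40 Tdp1-/- complemented with hTDP1; camptothecin omitted.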
HT1080 IDH1KD tx: toxicity to HT-1080 IDH1 knockdown cells (counter line); actives 2% (n = 360,000); HT-1080 IDH1 knockdown viability, ATP luminescence, 48 h; AID 686971; Potency, µM (titrated, usually from 46.1 µM), inactives show top-dose activity, negative = toxicity, most hits filed as cytotoxic;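 also: 0% = DMSO wells and -100% = cell-free medium wells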
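IDH1KD HT-1080 cells, 750/well, RPMI + 5% FBS; compound pinned after 2 h settling; 48 h, 37 °C; CellTiter-Glo luminescence; % activity normalised to DMSO and no-cell wells; curves fitted, classed by r2 and efficacy.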
TDP1 cell CPT: growth inhibition of DT40 Tdp1-/-;hTDP1 cells with camptothecin (screen for TDP1 inhibitors); AID 686979; chicken DT40 Tdp1-/-;hTDP1 cells + 20 nM CPT, ATP luminescence, 48 h; Potency, µM (doses to about 46.2 µM), for inactives: at the top dose activity change, negative = growth inhibition, most hits filed as inhibitors; actives 12% (n = 420,000); also: nearly all actives have a fitted effect of over 55% in size
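Cell growth measured by CellTiter-Glo luminescence after a minimum 48 h, 37 C compound exposure with 20 nM CPT in Tdp1-knockout DT40 cells stably expressing hTDP1, seeded 400/well; qHTS titration format.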
HT1080NT lethal: kills 2HG-producing HT-1080-NT fibrosarcoma cells; HT-1080-NT fibrosarcoma viability, CellTiter-Glo ATP luminescence, 48 h; Potency, µM (highest dose often 46.1 µM), for inactives: top-dose activity, negative = less viability, actives largely listed as cytotoxic; actives 1.6% (n = 360,000); AID 686970;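 also: NT is the 2HG producing partner of a matched IDH1 knockdown line; 0% = DMSO-treated cells and -100% = media-only wells without cells; nearly all actives have a fitted effect of over 55% in size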
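Compounds were tested in concentration-response format on HT-1080-NT cells for 48 hours at 37 degrees C. Cell viability came from CellTiter-Glo luminescence; curves were classified by r2, response magnitude and activity.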
KB-3-1 tox: kills parental KB-3-1 adenocarcinoma cells; KB-3-1 viability, CellTiter-Glo ATP luminescence, 72 h; Potency, µM (series often up to 46.1 µM), most hits filed as cytotoxic; actives 1.4% (n = 400,000); AID 1347075; also: nearly all actives have a fitted effect of over 60% in size
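Parental KB-3-1 adenocarcinoma cells in phenol-red-free DMEM with 10% FBS were pin-treated with compounds at several concentrations, incubated 72 h at 37 °C, and viability read by CellTiter-Glo luminescence; concentration-effect curves were fitted after normalization.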
KB-V1 MDR tox: KB-V1 MDR subline cytotoxicity; actives 3.4% (n = 400,000); AID 1347076; KB-V1 MDR cells viability, CellTiter-Glo, 72 h; Potency, µM (top dose mostly 46.1 µM), usual class: cytotoxic; also: nearly all actives have a fitted effect of over 60% in size
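Readout: CellTiter-Glo luminescence, 10 min after addition. Cells: KB-V1 MDR subline, 72 h at 37 degrees C with compound. Analysis: corrected, normalized data fitted to concentration-effect curves.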
The depositor's hits bear a star; [ ] = dose if it differs, or a comment. Calls follow the shape of the dose curve; as a rule, active = well fitted curve in the direction sought with a large enough effect; inconclusive = small, poorly fitted or top-dose-only effect, or another doubt; inactive = no such curve, though single readings can be large; an effect the other way counts as inactive or inconclusive. Unless noted, % is scaled to controls: 0 for no effect and ±100 for the full control effect; potency is read from the fitted curve at half-maximal effect.

For CC(C)(C)C(=O)Cn1ncc(Cl)c(Cl)c1=O the results were TDP1 cell noCPT 10.3µM*, HT1080 IDH1KD tx inconclusive, TDP1 cell CPT 16.4µM*, HT1080NT lethal 13µM*, KB-3-1 tox inactive and KB-V1 MDR tox inconclusive.
`CCOC(=O)N1N=C(c2ccc(OC)cc2)CC1(O)C(F)(F)F` (stereo not drawn) gave TDP1 cell noCPT -22.9%, HT1080 IDH1KD tx 1.4%, TDP1 cell CPT -0.3%, HT1080NT lethal 2.7%, KB-3-1 tox inactive and KB-V1 MDR tox inactive.
Screening Cc1cccc(C(=O)NC(=S)Nc2ccc(S(=O)(=O)N(C)c3ccccc3)cc2)c1 returned TDP1 cell noCPT 13µM*, HT1080 IDH1KD tx -7.3%, TDP1 cell CPT inconclusive, HT1080NT lethal 1.2%, KB-3-1 tox inactive and KB-V1 MDR tox inconclusive.
For CNc1cncc(-c2cccc(C(=O)NC3CC3)c2)n1 the results were TDP1 cell noCPT inconclusive, HT1080 IDH1KD tx 11.9%, TDP1 cell CPT inconclusive, HT1080NT lethal 22.1%, KB-3-1 tox inactive and KB-V1 MDR tox inactive.
CCOC(=O)C1=C(C)NC(C)=C(C(=O)OCC)C1c1ccncc1 was read as TDP1 cell noCPT inconclusive, HT1080 IDH1KD tx -0.2%, TDP1 cell CPT inconclusive, HT1080NT lethal -2.8%, KB-3-1 tox inconclusive and KB-V1 MDR tox inactive.
CCOc1ccccc1NC(=O)C1CCN(S(=O)(=O)c2ccccc2)CC1 was read as TDP1 cell noCPT -21.9%, TDP1 cell CPT -5.1%, KB-3-1 tox inactive and KB-V1 MDR tox inconclusive.
Screening CCOc1ccc(OC(=O)c2c(-c3ccccc3Cl)noc2C)cc1 returned TDP1 cell noCPT 20.6µM*, TDP1 cell CPT inconclusive, KB-3-1 tox inactive and KB-V1 MDR tox inactive.
Cc1cccc(NC(=O)c2nc(S(C)(=O)=O)ncc2Cl)c1 was read as TDP1 cell noCPT 0.92µM*, TDP1 cell CPT 0.651µM*, KB-3-1 tox inactive and KB-V1 MDR tox inactive.
CC(C)c1ccc2nc(N)sc2c1 was read as TDP1 cell noCPT 25.9µM*, HT1080 IDH1KD tx -6.9%, TDP1 cell CPT 20.1%, HT1080NT lethal -7.6%, KB-3-1 tox inactive and KB-V1 MDR tox inactive.
Cc1ccc(-c2csc3ncnc(N4CCN(S(=O)(=O)c5cccs5)CC4)c23)cc1 was read as TDP1 cell noCPT 20.6µM*, HT1080 IDH1KD tx -0.6%, TDP1 cell CPT inconclusive, HT1080NT lethal -10.1%, KB-3-1 tox inconclusive and KB-V1 MDR tox inconclusive.
CC(=O)Nc1ccc2nc(SCCOc3ccc(C)cc3)sc2c1 was read as TDP1 cell noCPT inconclusive, TDP1 cell CPT -19.3%, KB-3-1 tox inactive and KB-V1 MDR tox inactive.
For COc1cc2nc(CN(CCO)C3CS(=O)(=O)CC3O)nc(N3CCCCC3)c2cc1OC (stereo not drawn) the results were TDP1 cell noCPT -3.8% and TDP1 cell CPT -5.5%[9.04 µM].
`COC(=O)c1ccccc1NC(=S)NC(=O)c1ccccc1C` gave TDP1 cell noCPT -20.0%, HT1080 IDH1KD tx inconclusive, TDP1 cell CPT 23.1µM*, HT1080NT lethal 6.8%, KB-3-1 tox inactive and KB-V1 MDR tox inactive.
COc1ccc([C@H]2CC(=O)C=C(c3ccc(-c4ccccc4)cc3)C2)cc1OC was read as TDP1 cell noCPT -21.2%, HT1080 IDH1KD tx 8.4%, TDP1 cell CPT -14.4%, HT1080NT lethal -4.9%, KB-3-1 tox inactive and KB-V1 MDR tox inactive.
`COc1ccc(C(CCNC(C)c2ccccc2)c2ccc(F)cc2)cc1` (stereo not drawn) gave TDP1 cell noCPT 7.31µM*, HT1080 IDH1KD tx 18.4µM*, TDP1 cell CPT 7.31µM*, HT1080NT lethal inconclusive, KB-3-1 tox inconclusive and KB-V1 MDR tox 11.6µM*.
